Laboratory results taken from PubChem BioAssay (NCATS).
Results filed as inconclusive are left out. Active and inactive are the calls of the source. Unless noted, no rule for the calls is given here.

Key:
[1] = qHTS profiling for inhibitors of Plasmodium falciparum (3D7) proliferation (AID 743322);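 also: infected erythrocytes exposed to compound for 72 h before lysis; 100% = DMSO vehicle wells and 0% = 0.29 µM artemisinin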; conditions: P. falciparum 3D7 proliferation; at 28.7 µM (top of the series)
Outline: (§1)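 Erythrocytes infected with P. falciparum (0.3% parasitemia, 2.5% hematocrit) incubated with compounds 72 h at 37 C, 5% CO2. Lysis with saponin/Triton buffer containing SYBR Green I, overnight at room temperature in the dark; DNA fluorescence (485/535 nm) normalised to 0.29 uM artemisinin and DMSO.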

[2] = qHTS profiling for inhibitors of Plasmodium falciparum (DD2) proliferation (AID 743323); conditions: lower = more inhibition; at 28.7 µM (top of the series)
Outline: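 1536-well qHTS; infected RBCs 0.3% parasitemia/2.5% Hct final; cpd 72 h 37 C 5% CO2; lysis buffer + SYBR Green I, o/n RT dark; FI 485/535; norm. to 0.29 uM artemisinin and DMSO, plate-stack corrected.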

[3] = qHTS profiling for inhibitors of Plasmodium falciparum (HB3) proliferation (AID 743324; active = well fitted curve in the direction sought with a large enough effect; an effect the other way counts as inactive or inconclusive;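 also: 100% = DMSO vehicle wells and 0% = artemisinin-treated control wells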); conditions: Plasmodium falciparum HB3 blood-stage proliferation; at 28.7 µM (top of the series)
Outline: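 P. falciparum HB3 grown in erythrocytes (0.3% parasitemia, 2.5% hematocrit final) with compound for 72 h at 37 C, 5% CO2. Parasite DNA detected by SYBR Green after saponin/triton lysis overnight; normalized to 0.29 uM artemisinin and DMSO.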

[4] = qHTS profiling of the MIPE4 collection as inhibitors of Plasmodium falciparum (3D7) proliferation (AID 743344);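 also: scaled between DMSO vehicle wells and 0.29 µM artemisinin as full inhibition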; conditions: P. falciparum 3D7 in erythrocytes, SYBR Green DNA fluorescence, 72 h; at 28.5 µM (top of the series) unless noted
Outline: as §1

[5] = qHTS profiling of the MIPE4 collection as inhibitors of Plasmodium falciparum (DD2) proliferation (AID 743345); conditions: P. falciparum Dd2 in erythrocytes, SYBR Green DNA, 72 h; at 28.5 µM (top of the series) unless noted
Outline: as §1

[6] = qHTS profiling of the MIPE4 collection as inhibitors of Plasmodium falciparum (DD2) proliferation (Rep 2) (AID 743346); conditions: P. falciparum Dd2 in erythrocytes, SYBR Green DNA, 72 h; at 28.5 µM (top of the series) unless noted
Outline: as §1

[7] = High-throughput drug toxicity screening in the BPDCN cell line Gen2.2 (AID 1224824); conditions: Gen2.2 BPDCN cells; at 45.8 µM (top of the series) unless noted;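 also: cells exposed to compounds for 48 h before reading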
Outline: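 Gen2.2 cells, 500 per well in phenol red-free RPMI with 10% FBS, exposed to compounds 48 h at 37 C, 5% CO2; viability by CellTiter-Glo luminescence. Percent activity scaled to DMSO (100%) and 9.2 uM bortezomib final (0%).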

[8] = High-throughput drug toxicity screening in the BPDCN cell line Cal-1 (AID 1224825); conditions: Cal-1 BPDCN cell viability, qHTS; at 45.8 µM (top of the series) unless noted
Outline: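 Cal-1 cells, 500 per well in phenol-red-free RPMI with 10% FBS, exposed to compounds for 48 hours at 37C, 5% CO2. Viability read by CellTiter-Glo luminescence; percent activity normalized to DMSO (100%) and 9.2 uM bortezomib final (0%).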

[9] = qHTS assay for measurement of the activity of small molecule inhibitors on Zika virus induced Caspase-3 activity in human iPSC derived neural progenitor cells (hNPCs) (AID 1224857; active = well fitted curve in the direction sought with a large enough effect; an effect the other way counts as inactive or inconclusive; also: nearly all actives have a fitted effect of over 65% in size; also: potency is read from the fitted curve at half-maximal effect)
Outline: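 Caspase-3/7 induction by a 6-hour ZIKV infection was quantified with a luminescent Caspase-Glo 3/7 reagent incubated 30 minutes at room temperature. Compounds were preincubated with hNPCs for 1 hour; inhibition was calculated against uninfected and infected control wells.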

[10] = qHTS profiling of the MIPE4 collection as inhibitors of Plasmodium falciparum (HB3) proliferation (AID 743347);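 also: plate controls were DMSO vehicle wells for no effect and artemisinin wells for full effect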; conditions: P. falciparum HB3 in erythrocytes, SYBR Green DNA, 72 h; at 28.5 µM (top of the series) unless noted
Outline: as §1

| Compound | remaining parasite growth % (stronger effect = lower value) [1] [%] | activity, percent of control [2] [%] | remaining proliferation (% of control), lower = more inhibition [3] [%] | parasite growth, % of DMSO control [4] [%] | parasite growth remaining, % of DMSO control (lower = more inhibition) [5] [%] | parasite growth, % of control (lower = inhibition) [6] [%] | cell viability, % of control (lower = more cytotoxic) [7] [%] | viability (% of control) [8] [%] | Potency [9] | growth, % of control [10] [%] |
| --- | --- | --- | --- | --- | --- | --- | --- | --- | --- | --- |
| O=c1[nH]nc(Sc2ncc([N+](=O)[O-])s2)n1-c1ccc2c(c1)OCCO2 | 21 | 65.9 | 3.82 | 59.7 | 64.7 | 60.1 | 3.22 | 2.62 | 23.5 µM (active) |  |
| NC(=O)Nc1cc(-c2cccc(F)c2)sc1C(=O)N[C@H]1CCCNC1 | -0.937 | 5.1 | 0.699 | 7.3 | 10.6 | 15.5 | 7.53 | 4.12 | inactive |  |
| Cc1ccc(S(=O)(=O)Nc2cc(Cl)ccc2C(=O)Nc2nc(-c3ccccc3)cs2)cc1 | 11.7 | 6.55 | 8.77 | 64.3 | 16.4 | 21.2 | 172 | 96.8 | inactive | 49.7 |
| COc1ccc(CC2SC(=O)NC2=O)cc1C(=O)NCc1ccc(C(F)(F)F)cc1 (stereo not given) | 90.2 | 93.1 | 54.2 | 32.5 | 91.4 | 56.9 | 96 | 84.9 | inactive | 55.5 |
| C#Cc1cccc(Nc2ncnc3cc(OC)c(OCCCCCCC(=O)NO)cc23)c1 | -1.67 | 0.0372 | -0.395 | 5.53 | 6.37 | 11.2 | 44.2 | 3.6 | inactive |  |
| COC(=O)C[C@](O)(CCCC(C)(C)O)C(=O)O[C@@H]1C(OC)=C[C@]23CCCN2CCc2cc4c(cc2[C@H]13)OCO4 |  |  |  |  |  |  | 131 | 134 | inactive |  |
| C[C@@]12O[C@@H](C[C@]1(O)CO)n1c3ccccc3c3c4c(c5c6ccccc6n2c5c31)CNC4=O | -0.0626 | 0.326 | 0.698 | 6.66 | 6.07 | 28.1 | 9.33 | 5.8 | inactive |  |
| C=C1C(=CC=C2CCC[C@]3(C)[C@@H]([C@H](C)C=C[C@H](C)C(C)C)CC[C@@H]23)C[C@@H](O)C[C@@H]1O | 88.6 | 102 | 92.2 | 6.24 | 7.23 | 7.88 | 104 | 5.8 | inactive | 9.22 |
| c1ccc2c(CCNc3ccc(Nc4ccncc4)cc3)c[nH]c2c1 | 1.57 | 6.37 | -0.777 | 11.1 | 10.6 | 6.39 | 5.37 | 3.61 | inactive | 5.7 |
| Clc1ccc2ncc(-c3cccc(NC4CNC4)n3)n2c1 | 5.93 | 12 | 6.95 | 10.6 | 24.5 | 24.4 | 15.7 | 4.56 | inactive |  |
| c1cc(-c2cnn3cc(-c4ccc(OCCN5CCCCC5)cc4)cnc23)ccn1 | 6.04 | 13.9 | 12 | 4.66 | 6.66 | 10.1 | 2.64 | 3.8 | inactive | 4.45 |
| CC1(C)OC2=C(C(=O)c3ccccc3C2=O)[C@H](NCc2ccccc2)[C@H]1O | -2.33 | 0.336 | -1.28 | 6.23 | 7.16 | 6.48 | 12 | 8.3 | 18.7 µM (active) | 3.94 |
| CCCNC(=O)Nc1ccc(Oc2ncnc3cc(OC)c(OC)cc23)cc1Cl |  |  |  |  |  |  | 69.6 | 92.7 | inactive |  |
| Cc1cc(Nc2cc(N3CCN(C)CC3)nc(Sc3ccc(NC(=O)C4CC4)cc3)n2)n[nH]1 | 39.3 | 68.3 | 9.14 | 11.5 | 16 | 22.4 | 36.4 | 12.3 | inactive |  |
| CC(C)c1ccc(Cn2ccc3c4c(N)nc(NC5CC5)nc4ccc32)cc1 | -2.55 | -1.01 | -1.47 | 4.63 | 6.19 | 15.1 | 3.92 | 4.41 | inactive | 3.42 |
| C[C@]1(CO)CN(c2cc(C(=O)Nc3ccc4c(c3)-c3c(c(C(N)=O)nn3-c3ccc(F)cc3)CC4)c(Cl)cn2)C[C@@]1(C)CO | 50.5 | 56.4 | 6.49 | 11.4 | 17.1 | 38.3 | 27.2 | 6.89 | inactive | 9.48 |
| COc1cc2ncnc(Nc3ccc(F)c(Cl)c3)c2cc1NC(=O)C=CCN1CCCCC1 | -0.218 | 0.401 | 0.28 | 9.04 | 8.26 | 11 | 10 | 3.6 | inactive | 6.53 |
| O=C(O)c1ccc2cc(-c3ccc(O)c(C45CC6CC(CC(C6)C4)C5)c3)ccc2c1 | 5.44 | 10.6 | -1.12 | 13.5 | 40 | 25.3 | 30.9 | 7.6 | inactive | 11.7 |
| CN(C)CCCN=c1c2ccccc2n(C)c2[nH]c(=O)n(C)c(=O)c12 | 5.55 | 15.1 | 3.8 | 5.98 | 10.8 | 9.14 | 2.75 | 4 | inactive | 3 |
| Cc1cn(-c2cc(NC(=O)c3ccc(C)c(Nc4nccc(-c5cccnc5)n4)c3)cc(C(F)(F)F)c2)cn1 | 3.06 | 12.7 | 2.94 | 6.31 | 8.07 | 27.3 | 231 | 101 | inactive | 7.2 |
| Cn1cc(-c2[nH]c3cc(NC(=O)[C@H](N)C4CCCCC4)cc4c3c2C=NNC4=O)cn1 | -2.18 | -0.309 | -1.93 | 3.34 | 5.92 | 4.04 | 28.9 | 4.56 | inactive | 2.91 |
